Holding throughout (test): NCI-60 one-dose screen, 48 h (100 = growth as untreated, 0 = no growth, -100 = all killed)
Holding throughout (conditions): 10 µM unless noted

The test system of assay [1] is NCI-H23 lung.
The test system of assay [2] is NCI-H226 lung.
Assay [3] deals with NCI-H322M lung.
The test system of assay [4] is HOP-62 NSCLC.
Assay [5] has as its system NCI-H460 lung.
Assay [6] relates to HOP-92 NSCLC.
Assay [7] has as its system NCI-H522 lung.
Assay [8] relates to A549/ATCC NSCLC.
Assay [9] concerns 786-0 renal.
The subject of assay [10] is COLO 205 colon.

Drawing on PubChem BioAssay (NCI), this text covers growth for 13 molecules.

About 83,000 compounds went through this panel and 20% of them were active in at least one assay; those are over-represented in the sample as a whole.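 Compound tested at a single concentration for 48 hours in 96-well plates; a percent growth value below 10 was scored as active.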 Values without a mark were called inactive. Activity calls are given as the source filed them.

Consider `Cn1cc(-c2nnc(-c3cn(C)c4ncccc34)s2)c2ccccc21`, for which the growth is 84.6% in [1]; 96% in assay [2]; 92.7% in assay [3]; 65.8% in [4]; 75.1% in [5]; 30.2% in assay [6]. Further, the growth in assay [7] was 32.1%; in [8], 57.6%; in [9] it was 78.4%; in assay [10], 64.1%.

Consider `COc1ccc(CC(C#N)c2ccc(Cl)cc2)cc1` (stereo not given), for which the growth in assay [1] was 77.2%; in assay [2], 87.5%; in assay [3] it was 93.9%; in [4], 74.3%; in assay [5], 83.7%; in assay [6] it was 83.8%. Besides, the growth is 78.1% in assay [7], 79.1% in assay [8], 87% in assay [9] and 94% in assay [10].

With `CS(=O)(=O)c1cccnn1`, the growth in assay [1] is 95.8%; in assay [2] it was 97.4%; in assay [3] it was 99.7%; in assay [4] it was 103%; in assay [5], 101%; in assay [6], 75.5%. The growth in assay [7] was 82%; in assay [8], 104%; in assay [9], 97.2%; in [10] it was 131%.

`CC1(C)CC[C@]23CC[C@]4(C)[C@H](CC[C@@H]5[C@@]6(C)C/C(=C/c7ccncc7)C(=O)C(C)(C)[C@@H]6CC[C@]54C)[C@H]2[C@H]1OC3=O`: the growth was 61.4% [100 µM] in [1]; 77.4% [100 µM] in [2]; 96.5% [100 µM] in assay [3]; 10.2% [100 µM] in [4]; 51% [100 µM] in assay [5]; 16.8% [100 µM] in assay [6]. For the same molecule, the growth is 50.9% [100 µM] in [7], 70.1% [100 µM] in assay [8], 31% [100 µM] in assay [9] and 90.5% [100 µM] in assay [10].

On to `COc1ccc2c(c1)C(C)Cc1c(Cl)ncnc1N2C` (stereo not given), for which the growth was 7.68% (active) in assay [1]; -3.41% (active) in assay [2]; 36.1% in [3]; 11.8% in assay [4]; 16.6% in [5]; 6.91% (active) in assay [6]. The growth in assay [7] was -49.9% (active); in assay [8], 15%; in assay [9], 7.84% (active); in assay [10] it was -66% (active).

Take `CSc1cccc([N+](=O)[O-])c1`: the growth in [1] was 109%; in [2] it was 104%; in assay [3] it was 102%; in [4], 105%; in assay [5], 114%; in assay [6], 106%. Besides, the growth in assay [7] was 84%; in [8] it was 101%; in [9], 101%; in assay [10], 107%.

`CCCn1ccnc1C(O)c1ccc(OCc2ccccc2)c(OC)c1` (stereo not given): the growth in [1] is 90.7%; in assay [2] it was 97.4%; in [3], 90.1%; in assay [4], 87.5%; in assay [5], 103%; in assay [6] it was 68.1%. Moreover, the growth was 66.1% in assay [7], 97.7% in [8], 96.6% in assay [9] and 93.2% in [10].

Take `COc1ccc(NC(=S)NNc2ccc(-c3ccc(OC)c(OC)c3)nn2)cc1`: the growth was 106% in assay [1]; 107% in assay [2]; 96.7% in assay [3]; 97.8% in assay [4]; 99.7% in assay [5]; 106% in assay [6]. The growth in assay [7] is 97.9%; in assay [8], 110%; in assay [9], 101%; in assay [10] it was 112%.

Turning to `C#CC(OC(=O)N(C)C)(c1ccccc1)c1ccc(F)cc1` (stereo not given), the growth was 98.7% in assay [1]; 89.7% in assay [2]; 128% in assay [3]; 116% in [4]; 96.7% in [5]; 92.9% in assay [6]. Further, the growth in assay [7] is 83.2%; in assay [8] it was 75%; in assay [9], 120%; in assay [10], 158%.

For the molecule `CCN(CC)CC(C)Nc1ccc(C)c2sc3ccccc3c(=O)c12` (stereo not given), the growth in [1] was 65.9%; in [2] it was 74.2%; in assay [3], 91.8%; in assay [4] it was 76.3%; in assay [5] it was 19.5%; in [6], 38.2%. Further, the growth in assay [7] was 64.8%; in assay [8], 32.7%; in [9] it was 53.1%; in [10], 37.9%.

Consider `Brc1ccc(-c2nnc3c4[nH]ccc4ncn23)cc1`, for which the growth in [1] was 88.3%; in assay [2], 96.7%; in assay [3] it was 91%; in assay [4], 92.6%; in assay [5] it was 90.1%; in [6], 69.6%. In addition, the growth in assay [7] was 80.9%; in assay [8], 91.8%; in assay [9] it was 94%; in assay [10], 109%.

Regarding `C=C(CC(=O)OC)C(C)=O`, the growth in [1] was 105%; in assay [2], 104%; in assay [3] it was 119%; in assay [4], 98.7%; in [5] it was 111%; in [6], 112%. Moreover, the growth in assay [7] is 101%; in assay [8], 114%; in assay [9] it was 106%; in [10], 116%.

`FC(F)(F)c1ccc2c(c1)Sc1ccccc1N2`: the growth is 96.4% in assay [1]; 94% in assay [2]; 103% in assay [3]; 97% in [4]; 104% in [5]; 79.9% in assay [6]. The growth in assay [7] was 84.9%; in assay [8], 95.4%; in assay [9] it was 89.6%; in [10], 110%.
